Compounds with a hit are over-represented: about 12% of the library has one in this group of screens.
VP16 counter – VP16 counterscreen qHTS for inhibitors of ROR gamma transcriptional activity. Potency, µM (highest dose often 53.6 µM), for the others: top-dose activity, negative = inhibition, hits mostly inhibitors. Drosophila S2 Gal4-VP16 UAS-luciferase, luminescence, 20 h. 3.5% of 310,000 active;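 note: Gal4-VP16 expression switched on by copper sulfate through the metallothionein promoter; nearly all actives have a fitted effect of over 50% in size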
PLK1 PBD block – qHTS for Inhibitors of PLK1-PDB (polo-like kinase 1 - polo-box domain): Primary Screen; Serine/threonine-protein kinase PLK1 (Homo sapiens), P53350; Plk1 PBD binding of FITC phosphopeptide, fluorescence polarization; Potency, µM, for inactives: max response, negative = inhibition, usual class: inhibitors; 2.8% of 360,000 active; note: series mostly up to about 57 µM; nearly all actives have a fitted effect of over 65% in size
RORgamma inh – qHTS for inhibitors of ROR gamma transcriptional activity | Drosophila S2 Gal4-RORgamma UAS-luciferase reporter, 20 h | Nuclear receptor ROR-gamma (Mus musculus), P51450 | Potency, µM (series often up to 53.6 µM), for the others: top-dose activity change, negative = inhibition, hits mostly inhibitors | AID 2551, 2010 | 5.4% of 310,000 active; note: nearly all actives have a fitted effect of over 60% in size
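Using a luciferase readout, inhibitors were identified by reduced reporter activity in Drosophila cells coexpressing a copper-inducible Gal4–ROR gamma fusion and UAS-driven Photinus luciferase, incubated 20 hr after 700 uM copper sulfate.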
ALDH1A1 inh – qHTS Assay for Inhibitors of Aldehyde Dehydrogenase 1 (ALDH1A1). 7.3% of 220,000 active. Purified ALDH1A1, NADH fluorescence, propionaldehyde substrate. Aldehyde dehydrogenase 1A1 (Homo sapiens), P00352. Potency, µM (series often up to 75.3 µM), inactives show at the highest dose activity, negative = inhibition, usual class: inhibitors; active = well fitted inhibition curve with a large enough effect, not every such curve was filed as active; inconclusive = small, poorly fitted or top-dose-only effect, or another doubt; inactive = no such curve, though single readings can be large or run the other way;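 note: plate controls were no enzyme wells and a reference inhibitor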
Target sequence (P00352 whole entry, looked up): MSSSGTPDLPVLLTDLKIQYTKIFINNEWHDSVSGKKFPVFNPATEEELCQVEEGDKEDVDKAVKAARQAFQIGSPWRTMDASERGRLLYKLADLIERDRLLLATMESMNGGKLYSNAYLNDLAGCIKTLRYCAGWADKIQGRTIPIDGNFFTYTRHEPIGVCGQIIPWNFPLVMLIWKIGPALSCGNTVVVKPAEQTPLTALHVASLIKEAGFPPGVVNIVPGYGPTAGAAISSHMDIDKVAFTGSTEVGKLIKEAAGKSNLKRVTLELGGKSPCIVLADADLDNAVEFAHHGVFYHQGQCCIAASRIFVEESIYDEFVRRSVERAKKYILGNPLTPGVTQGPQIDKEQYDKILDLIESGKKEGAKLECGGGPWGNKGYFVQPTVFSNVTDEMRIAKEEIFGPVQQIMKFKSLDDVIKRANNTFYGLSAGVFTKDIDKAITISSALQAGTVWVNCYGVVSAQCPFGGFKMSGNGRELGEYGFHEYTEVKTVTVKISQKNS
Sfp inh – qHTS Assay for Inhibitors of Bacillus subtilis Sfp phosphopantetheinyl transferase (PPTase); 4'-phosphopantetheinyl transferase ffp (Bacillus subtilis), Q9F4F7; 3.5% of 310,000 active; Biochemical Sfp PPTase activity, qHTS; Potency, µM, for the others: largest response in the series, negative = inhibition, actives largely listed as inhibitors; AID 1490, 2009;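 note: the enzyme is Sfp with the accession as filed and its product quenches rhodamine fluorescence; 0% = enzyme reaction without inhibitor and -100% = no enzyme wells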
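After 15 min at room temperature with compound, 15 nM Sfp received 5 uM rhodamine-CoA plus 12.5 uM BHQ-2-ybbR (50 mM Hepes pH 7.6, 10 mM MgCl2). Rate came from the fluorescence difference over 30 min, ex 525/em 598 nm.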
Active calls of the source: *; ? = inconclusive; · = no result shown; [ ] = dose if it differs, or a comment. Unless noted, calls come from the whole dose curve; as a rule, active = well fitted curve in the direction sought with a large enough effect; inconclusive = small, poorly fitted or top-dose-only effect, or another doubt; inactive = no such curve, though single readings can be large; an effect the other way counts as inactive or inconclusive. Unless noted, % is set by controls: 0 for no effect and ±100 for the full control effect; potency is the fitted concentration of half-maximal effect.

SMILES | VP16 counter | PLK1 PBD block | RORgamma inh | ALDH1A1 inh | Sfp inh
Cc1cc(OCC(=O)Nc2c(C)n(C)n(-c3ccccc3)c2=O)c2c3c(c(=O)oc2c1)CCC3 | 5% | · | 1% | 3.2µM* | 17%
CN1CCC(C)(O)C2CCCCC21 (stereo not drawn) | -10% | 2% | 13% | 10µM* | 17%
Cc1ccc(C)c(Cn2c(C(=O)O)c(C=O)c3ccccc32)c1 | 2% | 89% | 31% | 19µM* | -8%
CNC(=O)c1cccn(Cc2cccc(C(F)(F)F)c2)c1=O | -1% | -9% | -32% | ? | 17%
CSCC[C@H](NC(=O)[C@@H](NC(=O)CNC(=O)[C@H](CC(=O)O)NC(=O)[C@H](CCSC)NC(=O)[C@@H](N)Cc1ccc(O)cc1)[C@@H](C)O)C(=O)N[C@@H](CO)C(=O)N[C@@H](CCC(N)=O)C(=O)N[C@H](C(=O)O)C(C)C | 1% | · | 4% | · | 2%
Cc1cc(C(=O)CN2C(=O)c3ccccc3C2=O)c(C)n1C1CC1 | 16µM* | -6% | 27% | ? | -24%
CC(C)C(OC(=O)c1ccco1)C(=O)NCc1ccco1 (stereo not drawn) | 2% | 27µM* | 4% | -9% | 2%
O=C1NC(=S)N(c2ccc(Cl)cc2)C(=O)/C1=C/N1CCN(C(=O)c2ccco2)CC1 | -1% | ? | -31% | ? | 45µM*
CCOC(=O)[C@]12Cc3ccc(C)cc3[C@H]1N(C1CCCCC1)C(=O)c1ccccc12 | · | 3µM* | · | · | ·
C=CCN1C(=O)/C(=C/c2ccc3c(c2)CCCN3CCC)C(=O)NC1=S | ? | -73% | ? | 1.3µM* | 25µM*
NC(N)=NN=C(/C=C/c1ccc([N+](=O)[O-])o1)/C=C/c1ccc([N+](=O)[O-])o1 | ? | · | 5µM* | · | 50µM*
Cc1ccc2c(c1)N(CCC(=O)N1CCC3(CC1)OCCO3)C(=O)CO2 | 4% | -6% | -3% | 10µM* | 4%
FC(F)(F)c1ccc2c(c1)ncn2C1CCN(Cc2nnnn2C2CCCCC2)CC1 | ? | 3% | -2% | 0.56µM* | 1%
C=CC(C)(C)c1c2c(c(O)c3c(=O)c4ccc(O)c(O)c4oc13)C=CC(C)(C)O2 | ? | · | ? | -2% | 11%
COc1ccc(C(O)P(=O)(OC(C)C)OC(C)C)cc1 (stereo not drawn) | -2% | -4% | 4% | · | 20%
c1ccc(CN2CCC3(CCNCC3)CC2)cc1 | -2% | · | -15% | ? | -12%
COc1cc(CCN)ccc1O | · | 0% | · | -7% | 28%
Oc1c(Br)cc(Br)cc1Br | -12% | -7% | 4%[10 µM] | -1% | 2%
C=C(C)[C@H]1CN[C@H](C(=O)O)[C@@H]1CC(=O)O | 3% | · | 2% | -4% | ?
CCNCCNc1ccc([N+](=O)[O-])c2cccnc12 | 20µM* | -5% | 2.8µM* | -3% | 8%
O=C(Cn1c2c(c(-c3ccccc3Cl)cc1=O)CCC2)N1CCC2(CC1)OCCO2 | · | -7% | 6%[0.365 µM] | ? | 22µM*
c1ccc(N2CC[C@@]3(CCCNC3)C2)cc1 | 2% | · | -2% | ? | ?
CCCCN1C(=O)/C(=C/c2ccc(N3CCCCCC3)cc2)C(=O)NC1=S | 1% | · | 8% | 0.2µM* | -19%
Nc1ncnc2c1ncn2[C@@H]1O[C@H](COP(=O)(O)CP(=O)(O)OP(=O)(O)O)[C@@H](O)[C@H]1O | · | · | · | 8% | 56µM*
CC(=O)c1cccc(OCC(O)CN2CC=C(c3ccccc3)CC2)c1 (stereo not drawn) | -1% | -3% | -16% | 22µM* | -23%
SMILES | VP16 counter | PLK1 PBD block | RORgamma inh | ALDH1A1 inh | Sfp inh
CCc1ccc(N2C(=O)NC(=O)/C(=C\c3cccn3CCOc3ccc(C(C)C)cc3)C2=O)cc1 | 0.4µM* | -7% | -22% | 7% | 5%
O=C(CNC(=O)c1ccc(Cl)cc1)OCC(=O)c1ccc2c(c1)OCCO2 | 4% | -2% | ? | ? | 23%
O=C1NC(=O)C(=Cc2ccco2)C(=O)N1 | · | 4.7µM* | · | · | ·
O=C1NC(=O)C(CCc2ccncc2)(CCc2ccncc2)C(=O)N1Cc1ccc(F)cc1 | -1% | ? | 12% | 15% | 2%
COCCOC(=O)c1c(N)n(Cc2ccc(OC)cc2)c2nc3ccccc3nc12 | 0% | -23% | -11% | ? | -2%
CC(=O)O[C@H]1C[C@@H](O[C@@H]2[C@H](C)O[C@H](O[C@@H]3[C@H](C)O[C@H](O[C@@H]4CC[C@@]5(C)[C@@H](CC[C@]6(C)[C@]5(C)C[C@H](O)[C@]5(C)[C@@H](C7=CC(=O)OC7)CC[C@@]56O)C4)C[C@@H]3O)C[C@@H]2O)O[C@@H](C)[C@H]1O[C@H]1O[C@@H](CO)[C@@H](O)[C@@H](O)[C@@H]1O | 2%[17 µM] | · | 12%[16.9 µM] | 25%[20.9 µM] | 19%
Cc1ccc(-c2csc(NC(CO)c3nc4ccccc4n3CCOCCO)n2)cc1 (stereo not drawn) | · | 21µM* | · | · | ·
CCCCOCCOP(=O)(OCCOCCCC)OCCOCCCC | 7% | · | 0% | 4% | ·
CCc1ccc(N2C(=O)NC(=O)C(Cc3ccc(OC)cc3OC)C2=O)cc1 (stereo not drawn) | 7% | -12% | 9% | ? | 50µM*
CSc1ncc(/C=C2/C(=O)NC(=O)N(c3ccc(C(C)C)cc3)C2=O)cn1 | -3% | 15µM* | -6% | 14µM* | 79µM*
O=C1C=CC[C@@H]2[C@H]3CCCN4CCC[C@@H](CN12)[C@@H]34 | -2% | · | -13% | 2% | -7%
COc1cc2c(cc1OC)[C@@]13CCN4CC5=CCO[C@H](CC(=O)O)[C@@H]([C@H]1N2)[C@H]5C[C@H]43 | · | · | · | 17%[13.5 µM] | ·
N#CC1=C(N)Oc2n[nH]c(-c3cccs3)c2C1c1ccco1 (stereo not drawn) | 16% | -25% | -2% | ? | ?
c1cc2c(cc1C1OC[C@@H]3C(c4ccc5c(c4)OCO5)OCC13)OCO2 (stereo partly drawn) | -8% | · | 44% | 4% | -4%
O=C(/C=C/c1ccc(Br)cc1)NC(=S)N1C[C@H]2C[C@H](C1)c1cccc(=O)n1C2 | -9% | -19% | 18µM* | · | -3%
NC(N)=NCCN=C(N)N | · | · | · | -8%[13.5 µM] | ·
Clc1ccc(C(c2ccc(Cl)cc2)n2cc[n+](CC(OCc3ccc(Cl)cc3Cl)c3ccc(Cl)cc3Cl)c2)cc1 (stereo not drawn) | 11µM* | -21% | ? | -10% | ?
N#CC(C#N)=Cc1ccc(C=C(C#N)C#N)cc1 | ? | -29% | ? | 0.35µM* | ?
[Hg+][c]1ccccc1 | 2.8µM* | · | ? | · | 0.22µM*
CCCCc1ccc(C(=O)O)nc1 | 8.9µM* | 3% | 7.1µM* | 4% | 28µM*

Source: PubChem (National Center for Advancing Translational Sciences (NCATS))
